The supplement of paper PMC3898565
Structures can show the parent of a compound that is named as a salt. ± gives the uncertainty stated by the source.

tested on: U87; assay: cell viability relative to vehicle control; higher = less growth inhibition (less active); conditions: 10 µM; 72 h
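Note: viable cell number estimated from Alamar Blue fluorescence read at 560/90, part of a single-dose primary screen of an FDA-approved drug library.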

Structure (SMILES)	cell viability [%]
Fc1ccc([C@@H]2CCNC[C@H]2COc2ccc3c(c2)OCO3)cc1 [Paroxetine]	101 ± 1.2
CCN1CCCC1CNC(=O)c1cc(S(=O)(=O)CC)c(N)cc1OC (stereo not given) [Amisulpride]	101.2 ± 0.96
C[C@H](CCC(=O)O)[C@H]1CC[C@H]2[C@@H]3C(=O)C[C@@H]4CC(=O)CC[C@]4(C)[C@H]3CC(=O)[C@]12C	103.4 ± 0.82
CC(C)(C)NC(=O)[C@H]1CC[C@H]2[C@@H]3CC[C@H]4NC(=O)C=C[C@]4(C)[C@H]3CC[C@]12C	104.8 ± 0.76
CN1CCC(=C2c3ccccc3CCc3sccc32)CC1 [Pizotyline]	94.7 ± 13
Nc1c2c(nc3c1CCC3)CCCC2	97.1 ± 5.7
CN(C)CCOC(C)(c1ccccc1)c1ccccn1 (stereo not given) [doxylamine succinate]	96.6 ± 1.2
C[C@]12CCC(=O)C=C1CC[C@@H]1[C@@H]2C(=O)C[C@@]2(C)[C@H]1CC[C@]2(O)C(=O)CO	102 ± 2.8
COC(=O)C1=C(C)NC(C)=C(C(=O)OC)C1c1ccccc1[N+](=O)[O-]	105 ± 1.4
CCOc1cc(N)c(Cl)cc1C(=O)NCC1CN(Cc2ccc(F)cc2)CCO1 (stereo not given)	108 ± 1.4
CNC(=C[N+](=O)[O-])NCCSCc1csc(CN(C)C)n1	99.1 ± 1.3
CCOC(=O)C1(CCCCCCOc2ccc(Cl)cc2)CO1 (stereo not given)	106 ± 1.7
CNCCCC12CCC(c3ccccc31)c1ccccc12 [Maprotilline HCl]	102 ± 1.5
COc1ccc(-c2oc3c(CC=C(C)C)c(O[C@@H]4O[C@H](CO)[C@@H](O)[C@H](O)[C@H]4O)cc(O)c3c(=O)c2O[C@@H]2O[C@@H](C)[C@H](O)[C@@H](O)[C@H]2O)cc1	105 ± 1.9
CC1(C)S[C@@H]2[C@H](/N=C/N3CCCCCC3)C(=O)N2[C@H]1C(=O)O	104 ± 2.1
CCC(C)(C)N=C(NC#N)Nc1cccnc1	107 ± 1.1
O=C(CCCN1CC=C(n2c(=O)[nH]c3ccccc32)CC1)c1ccc(F)cc1	106 ± 1.7
CC(=O)CCCCn1c(=O)c2c(ncn2C)n(C)c1=O [Pentoxifylline]	101.9 ± 0.75
O=C(O)c1cc(/N=N/c2ccc(S(=O)(=O)Nc3ccccn3)cc2)ccc1O	102 ± 1.6
COc1cc(C(=O)NC2CCCNC2)cc(OC)c1OC (stereo not given)	101 ± 4.2

Structure (SMILES)	cell viability [%]
CCCCCNC(=N)N/N=C/c1c[nH]c2ccc(OC)cc12	108 ± 1.2
O=C1[C@H]2CCCC[C@H]2C(=O)N1CCCCN1CCN(c2nsc3ccccc23)CC1	102 ± 2.2
CC(=O)O[C@@]12CO[C@@H]1C[C@H](O)[C@@]1(C)C(=O)[C@H](O)C3=C(C)[C@@H](OC(=O)[C@H](O)[C@@H](NC(=O)OC(C)(C)C)c4ccccc4)C[C@@](O)([C@@H](OC(=O)c4ccccc4)[C@H]21)C3(C)C	45.2 ± 1.5
COCCOC(=O)C1=C(C)NC(C)=C(C(=O)OC(C)C)C1c1cccc([N+](=O)[O-])c1 (stereo not given)	103 ± 1.5
CCOC(=O)c1ncn2c1CN(C)C(=O)c1cc(F)ccc1-2	103 ± 1.8
NC(=O)c1cccnc1	104.5 ± 1
Cc1c2oc3c(C)ccc(C(=O)N[C@@H]4C(=O)N[C@H](C(C)C)C(=O)N5CCC[C@H]5C(=O)N(C)CC(=O)N(C)[C@@H](C(C)C)C(=O)O[C@@H]4C)c3nc-2c(C(=O)N[C@@H]2C(=O)N[C@H](C(C)C)C(=O)N3CCC[C@H]3C(=O)N(C)CC(=O)N(C)[C@@H](C(C)C)C(=O)O[C@@H]2C)c(N)c1=O	16.2 ± 2.6
CC12CC3CC(C)(C1)CC(N)(C3)C2	123 ± 1.4
Nc1[nH]c(=O)ncc1F	102 ± 1.7
COc1cc(C[C@@H](CO)[C@H](CO)Cc2ccc(O)c(OC)c2)ccc1O	96.4 ± 14
CN1CCC(=C2c3ccccc3CC(=O)c3sccc32)CC1	109 ± 3.3
O=C(NCCN1CCOCC1)c1ccc(Cl)cc1 [4-Chloro-N-(2-morpholin-4-yl-ethyl)-benzamide]	80.9 ± 3.8
CN(C)CC/C=C1/c2ccccc2COc2ccc(CC(=O)O)cc21	95.88 ± 0.86
COc1ccc(-c2cc(=O)c3c(OC)c(OC)c(OC)c(OC)c3o2)cc1OC [Nobiletin]	104.9 ± 0.98
O=C1c2cccc3c2[C@H](CCC3)CN1[C@@H]1CN2CCC1CC2	84.3 ± 1.7
CCOC(=O)O[C@]1(C(=O)OCCl)CC[C@H]2[C@@H]3CCC4=CC(=O)C=C[C@]4(C)[C@H]3[C@@H](O)C[C@@]21C	104 ± 1.4
O=C1CC[C@@H](C(=O)N2CSC[C@H]2C(=O)O)N1	99.4 ± 1.6
C=CC1=C(C(=O)O)N2C(=O)[C@@H](NC(=O)/C(=N\O)c3csc(N)n3)[C@H]2SC1	107 ± 1.5
Cc1nccn1CC1CCc2c(c3ccccc3n2C)C1=O (stereo not given) [Ondansetron]	99.8 ± 1.5
C[C@]12C=CC(=O)C=C1CC[C@@H]1[C@@H]2[C@@H](O)C[C@@]2(C)[C@H]1CC[C@]2(O)C(=O)COC(=O)CCC(=O)O	104 ± 0.49
